Measured values reported in PubChem BioAssay (Tox21).
Records with an inconclusive call do not appear. Unmarked numbers belong to inactive results. The source made the active and inactive calls. Calls come from the whole dose curve.

Experiment: qHTS assay for small molecule agonists of the p53 signaling pathway (AID 651631); note: nearly all actives have a fitted effect of over 15% in size
Settings: HCT-116 p53RE-bla reporter, beta-lactamase FRET ratio, 16 h; series mostly up to 73.3 µM; activation: at the top concentration
Excerpt: U.S. Tox21 Program National Center for Advancing Translational Sciences [NCATS] NIH Chemical Genomics Center [NCGC] U.S. Environmental Protection Agency [EPA] National Institutes of Environmental Health Sciences [NIEHS] National Toxicology Program [NTP] U.S. Food and Drug Administration [FDA] Tox21 Assay Overview: p53, a tumor suppressor protein, is activated following cellular insult, including DNA damage and other cellular stresses. The activation of p53 regulates cell fate by inducing DNA repair, cell cycle arrest, apoptosis, or cellular senescence. The activation of p53, therefore, is a good indicator of DNA damage and other cellular stresses. The CellSensor p53RE-bla HCT-116 cell line (Invitrogen) contains a stably integrated beta-lactamase reporter gene under control of the p53 response elements. The activation of the reporter gene under culture conditions can be detected by fluorescence intensity. This cell line was used to screen the Tox21 compound library in a 1536-well plate format and to identify agonists that activate the p53 signaling pathway.
Tox21 Assay Protocol Summary: The p53RE-bla cells were dispensed at 4,000 cells/5 ul/well in 1536-well black wall/clear bottom plates using a Multidrop dispenser. After the assay plates were incubated at a 37 C/5% CO2 incubator for 5 hours, 23 nL of compounds dissolved in DMSO, positive controls or DMSO only was transferred to the assay plate by a pin tool. The plates were incubated at 37 C for 16 hours. After 1 uL of LiveBLAzerTM B/G FRET substrate was added using a Flying Reagent Dispenser, the plates were incubated at room temperature for 2 hours, and fluorescence intensity was measured by an Envision plate reader.
% is set by controls: 0 for no effect and ±100 for the full control effect; potency is the fitted concentration of half-maximal effect.

SMILES	Potency	activation
Cn1sc(Cl)cc1=O	inactive	–
COC1=CC(=O)O[C@@H](CCc2ccccc2)C1	–	4.14% [at 95.1 µM]
COP(=S)(OC)Oc1ccc([N+](=O)[O-])cc1Cl	–	-3.49%
S=C=NCc1ccccc1	69.3 µM (active)	–
CCCCCCCCOC(=O)c1ccc(C(=O)OCCCCCCCC)c(C(=O)OCCCCCCCC)c1	–	2.48% [at 95.1 µM]
CO[C@@H]1[C@H](OC(=O)NC(=O)CCl)CC[C@]2(CO2)[C@H]1[C@@]1(C)O[C@@H]1CC=C(C)C	18.8 µM (active)	–
COc1cc(CC(C)N)cc2c1OCO2 (stereo not given)	–	-1.47% [at 95.1 µM]
CCCN(CC1CC1)c1c([N+](=O)[O-])cc(C(F)(F)F)cc1[N+](=O)[O-]	–	-4.16%
CCOP(=O)(OCC)SCCSCC	–	3.89%
CCC(COC(=O)c1cc(OC)c(OC)c(OC)c1)(c1ccccc1)N(C)C (stereo not given)	–	8.13%
II	–	-0.572%
C=CC(=O)OC(C)(C)C	–	1.37%
CC1(C)[C@H](C=C(Cl)Cl)[C@@H]1C(=O)O[C@@H](C#N)c1cccc(Oc2ccccc2)c1	–	3.89%
ClCc1ccccc1	–	-2.61%
Cc1ccc(N)cc1C	–	-2.6% [at 95.1 µM]
CCOC(=O)CBr	–	-3.04% [at 95.1 µM]
Cc1cc(=O)[nH]o1	–	-1.1% [at 95.1 µM]
O=C(O)C(F)(F)C(F)(F)C(F)(F)C(F)(F)C(F)(F)C(F)(F)C(F)(F)C(F)(F)C(F)(F)C(F)(F)F	–	5.66%
CCCCc1c(C)nc(NCC)nc1OS(=O)(=O)N(C)C	–	-3.21%
c1ccoc1	–	-2.72%

SMILES	Potency	activation
COC(=O)c1cncn1C(C)c1ccccc1 (stereo not given)	–	-2.45%
CC(C)=CCOc1c2occc2cc2ccc(=O)oc12	–	3.98%
CN1C[C@H](CNC(=O)OCc2ccccc2)C[C@@H]2c3cccc4c3c(cn4C)C[C@H]21	–	4.7%
CCCN(CCCl)c1c([N+](=O)[O-])cc(C(F)(F)F)cc1[N+](=O)[O-]	–	-1.4%
BrCCCCBr	–	-1.39%
Cn1cc[n+](C)c1 (tested in a mixture with another compound)	–	-2.64% [at 95.1 µM]
CC1CC(CC2CCC(N)C(C)C2)CCC1N (stereo not given)	–	5.88% [at 95.1 µM]
c1ccc(CN2CCNCC2)cc1	–	-2.24% [at 260 µM]
CCOS(C)(=O)=O	–	-4.01% [at 95.1 µM]
CCC(C)(NC(=O)c1cc(Cl)c(C)c(Cl)c1)C(=O)CCl (stereo not given)	27.5 µM (active)	–
O=C(CBr)OCc1ccccc1	–	-2.35%
CCC(Br)(CC)C(=O)NC(N)=O	–	2.2%
O=C(O)c1ccccc1C(=O)Nc1cccc2ccccc12	–	-2.14%
CCCCCCCCCC(=O)O[C@H]1CC[C@H]2[C@@H]3CCC4=CC(=O)CC[C@@H]4[C@H]3CC[C@]12C	–	-3.33%
C=CCC1([C@H](C)CCC)C(=O)NC(=O)NC1=O	–	-3.35%
CC(Cl)C(C)Cl (stereo not given)	–	-1.58%
COc1cc(Cl)c(OC)cc1Cl	–	-0.535%
ClCC(Br)CBr (stereo not given)	–	1.56%
Cc1ccc(-c2c(Cl)nc(C#N)n2S(=O)(=O)N(C)C)cc1	15.3 µM (active)	–
CCOP(=O)(OCC)O/C(=C/Cl)c1ccc(Cl)cc1Cl	–	1.91%
